The source of these data is PubChem BioAssay (NCI).

About 83,000 compounds went through this panel and 20% of them were active in at least one assay; those are over-represented in the sample as a whole.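 96-well plates, one dose, 48 hours. Percent growth reported; active if below 10.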 Values without a mark were called inactive. Active and inactive are the calls of the source.

Among the test systems are DU-145 prostate; K-562 leukemia; MALME-3M melanoma; MDA-MB-231 breast; RXF 393 renal; SF-268 CNS; SF-295 CNS; SF-539 CNS; UACC-257 melanoma; M14 melanoma.
Experiment in all cases: NCI-60 one-dose screen, 48 h (100 = growth as untreated, 0 = no growth, -100 = all killed)
Details in all cases: 10 µM unless noted

On to `O=C(Cn1c[n+](CC(=O)c2ccc([N+](=O)[O-])cc2)c2ccccc21)Nc1cccc2cccnc12`, for which the growth with DU-145 prostate was 85.1%; with K-562 leukemia, 38.2%; with MALME-3M melanoma it was 81.4%; in the test with MDA-MB-231 breast, 50.5%; in the test on RXF 393 renal it was 97.6%; in the test on SF-268 CNS it was 65.1%. Moreover, the growth was 101% in the test with SF-295 CNS, 87.8% in the test on SF-539 CNS, 48.6% with UACC-257 melanoma and 78.4% with M14 melanoma.

On to `O=C(/C=C/c1ccc[nH]1)c1ccc(-n2ccc(C(F)(F)F)n2)c(F)c1`, for which the growth with DU-145 prostate is 99.8%; with K-562 leukemia it was 77.4%; in the test with MALME-3M melanoma, 84.6%; in the test with MDA-MB-231 breast, 87.1%; in the test with RXF 393 renal it was 91.1%; in the test with SF-268 CNS, 93.6%. Besides, the growth is 90.2% with SF-295 CNS, 69.7% with SF-539 CNS, 99.7% in the test with UACC-257 melanoma and 94.3% in the test with M14 melanoma.

In the case of `CC(=O)c1ccc(NS(=O)(=O)c2cccc(C(=O)Nc3ccc(Br)cc3)c2)cc1`, the growth is 94.6% [25 µM] with DU-145 prostate; 44.4% [25 µM] with K-562 leukemia; 56.2% [25 µM] in the test with MALME-3M melanoma; 94.1% [25 µM] in the test on MDA-MB-231 breast; 61.7% [25 µM] with RXF 393 renal; 60.8% [25 µM] in the test on SF-268 CNS. Besides, the growth is 23.8% [25 µM] in the test with SF-295 CNS, 66.5% [25 µM] in the test with SF-539 CNS, 44.6% [25 µM] in the test on UACC-257 melanoma and 63.9% [25 µM] in the test with M14 melanoma.

Turning to `C=CCN1C(=O)/C(=C/C(=O)OC)S/C1=N\NC(=O)c1cc2ccc1/C=C\c1ccc(cc1)/C=C\2`, the growth in the test with DU-145 prostate is 106%; in the test on K-562 leukemia it was 51.9%; in the test with MALME-3M melanoma it was 92.4%; in the test on MDA-MB-231 breast it was 97.7%; in the test on RXF 393 renal, 94.8%; in the test with SF-268 CNS, 103%. Besides, the growth was 93.6% with SF-295 CNS, 99.7% in the test with SF-539 CNS, 91.1% with UACC-257 melanoma and 78.9% with M14 melanoma.

On to `CCCCCN1C=C/C(=C\C(=O)N(C)c2ccc(OC(F)(F)F)cc2)c2ccccc21`, for which the growth in the test with DU-145 prostate is 110%; in the test with K-562 leukemia, 90.3%; in the test with MALME-3M melanoma, 95.3%; in the test with MDA-MB-231 breast, 97.7%; with RXF 393 renal it was 107%; in the test on SF-268 CNS, 100%. The growth in the test with SF-295 CNS was 93%; in the test on SF-539 CNS, 103%; in the test on UACC-257 melanoma, 93.8%; with M14 melanoma, 102%.

For `O=c1ccc(-c2nc(N3CCOCC3)c3ccccc3n2)c[nH]1`, the growth was 93.6% with DU-145 prostate; 116% in the test on K-562 leukemia; 99.4% in the test on MALME-3M melanoma; 88.4% with MDA-MB-231 breast; 103% with RXF 393 renal; 88.1% in the test with SF-268 CNS. For the same compound, the growth with SF-295 CNS was 90.5%; in the test on SF-539 CNS, 93.5%; with UACC-257 melanoma, 124%; in the test on M14 melanoma, 93.3%.

For `N#CC1C(C#N)C(C(=O)c2ccc(Br)cc2)N2c3ccccc3C=CC12` (stereo not given), the growth with DU-145 prostate was 91.9%; with K-562 leukemia it was 24.4%; in the test on MALME-3M melanoma, 67.3%; with MDA-MB-231 breast, 57.6%; in the test on RXF 393 renal, 74.5%; in the test on SF-268 CNS, 78.5%. The growth in the test with SF-295 CNS was 89.1%; in the test on SF-539 CNS, 89.3%; in the test on UACC-257 melanoma it was 98.9%; with M14 melanoma, 75.3%.

Turning to `CCNC(=O)Oc1ccc(/C(=C(\C)c2ccccc2)c2ccc(OCCCN(C)C)cc2)cc1`, the growth in the test with DU-145 prostate was 92.5%; in the test with K-562 leukemia, 14.4%; with MALME-3M melanoma, 40.9%; in the test with MDA-MB-231 breast it was 76.6%; with RXF 393 renal it was 76.1%; with SF-268 CNS, 72.1%. Besides, the growth in the test on SF-295 CNS was 52.4%; in the test on SF-539 CNS, 65.8%; in the test on UACC-257 melanoma, 3.23% (active); with M14 melanoma, 19.7%.

As to `CC1(C)CC(O)CCCCCCOc2c(CN)cccc2NC(=O)c2nc(cnc2N)-c2ccc(cc2)S1(=O)=O` (stereo not given), the growth in the test on DU-145 prostate was 15.1%; in the test with K-562 leukemia, -26.3% (active); in the test with MALME-3M melanoma, -71.5% (active); in the test with MDA-MB-231 breast it was 39.8%; in the test with RXF 393 renal, 19.6%; in the test on SF-268 CNS it was 26.1%. Moreover, the growth in the test with SF-295 CNS is 21.3%; in the test with SF-539 CNS it was -60.5% (active); with UACC-257 melanoma it was 21.9%; in the test with M14 melanoma it was -72.7% (active).

With `O=C(CCN1CCCC1)Nc1ccc2c(Nc3ccc(Br)cc3)c3ccccc3nc2c1`, the growth is -70.8% (active) in the test on DU-145 prostate; -43.1% (active) in the test on K-562 leukemia; -86.2% (active) in the test with MALME-3M melanoma; -49.4% (active) in the test with MDA-MB-231 breast; 47% in the test with RXF 393 renal; -7.83% (active) in the test with SF-268 CNS. Besides, the growth is 46.3% in the test on SF-295 CNS, -67.9% (active) in the test with SF-539 CNS, -48.4% (active) in the test on UACC-257 melanoma and -75% (active) in the test on M14 melanoma.

`O=S(=O)(NCCNc1nccc(-c2c(-c3cccc(F)c3)nc3sccn23)n1)c1ccc(Cl)cc1`: the growth with DU-145 prostate was 54.2%; with K-562 leukemia, 41.3%; in the test with MALME-3M melanoma, 82.6%; in the test on MDA-MB-231 breast, 91.1%; with RXF 393 renal, 69%; in the test with SF-268 CNS it was 52.9%. In addition, the growth in the test on SF-295 CNS is 63.7%; in the test on SF-539 CNS it was 82.5%; in the test on UACC-257 melanoma, 88.7%; with M14 melanoma, 56.6%.

Take `Cc1nn(-c2ccccc2)c(Oc2c(Cl)cccc2Cl)c1/C=N/N=c1\sc2ccccc2n1C`: the growth in the test on DU-145 prostate is 67.7%; in the test on K-562 leukemia it was 28.3%; with MALME-3M melanoma it was 81.6%; in the test with MDA-MB-231 breast it was 51.3%; in the test on RXF 393 renal, 54.7%; with SF-268 CNS it was 52.2%. Further, the growth was 54.3% in the test with SF-295 CNS, 49.9% in the test with SF-539 CNS, 71.3% in the test with UACC-257 melanoma and 60.8% with M14 melanoma.

`CCN(CC)c1ccc(/C=N/NC(=O)CSc2nc3ccccc3c(=O)n2CCc2ccc(S(N)(=O)=O)cc2)c(O)c1`: the growth was 31% with DU-145 prostate; 7.07% (active) in the test with K-562 leukemia; 44.3% in the test with MALME-3M melanoma; 26% in the test with MDA-MB-231 breast; 44.1% in the test on RXF 393 renal; 32.5% with SF-268 CNS. Besides, the growth is 38.6% in the test with SF-295 CNS, 22.7% in the test on SF-539 CNS, 16.7% with UACC-257 melanoma and 31.1% with M14 melanoma.
